# Data taken from PubChem BioAssay.
# Values joined by “and” are separate entries in the source; they are usually repeats but may differ in a detail not shown here. Equal values may be shown once. Results filed as inconclusive are left out. Active and inactive are the calls of the source.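 How the source made its calls, unless noted: active means normalized viability below 100% at a tested concentration; inactive means the rest.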
# How the values were obtained:
# [1] = growth inhibition, single agents and combos, HTB85, cell-based, BGB or cisplatin IC20 combos, synergistic combos for chromothripsis tumors (AID 1671453); conditions: HTB85 osteosarcoma cells, drug combinations, stronger effect = higher value;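 further: cells exposed for 96 hours before readout; 0% = vehicle DMSO and 100% = high DMSO killing control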
# [2] = growth inhibition, MDA-MB-436, cell-based, BGB or cisplatin combos, synergistic combos for chromothripsis tumors (AID 1671458; call rule not given here;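 further: cells exposed for 96 hours; 0% = vehicle DMSO and 100% = killing by high DMSO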); conditions: MDA-MB-436 breast carcinoma growth inhibition, drug combinations, stronger effect = higher value
# [3] = BT084 cell growth, single and combined drugs, ICGC_MB145, cisplatin and BGB IC40 combos (AID 1671461; in the data active means inhibition above about 80%;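 further: cells exposed to drugs for 96 hours; 0% = vehicle DMSO and 100% = high DMSO full killing control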); conditions: BT084 medulloblastoma cells, drug combinations, stronger effect = higher value
# [4] = RCMB18 cell growth, single agent and combined, cisplatin and BGB IC40 combos (AID 1671462; in the data active means inhibition above about 80%;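 further: cells exposed to compound for four days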); conditions: RCMB18 medulloblastoma cells, stronger effect = higher value
# [5] = CRL1545 cell growth, single agent and combined, cisplatin and BGB IC20 combos (AID 1671464; in the data active means inhibition above about 80%;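 further: cells exposed to compound for 96 hours before readout; 0% = vehicle DMSO and 100% = high DMSO killing control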); conditions: CRL1545 osteosarcoma cells, stronger effect = higher value
# [6] = viability loss in pontine glioma line – cell-based, SU-DIPG-XVII, MIPE5.0, CellTiter-Glo, qHTS, dose response (AID 1347060; cut-off not given, nearly all actives have AC50 up to about 26 µM;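 further: cells exposed to compound for 48 hours before viability readout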); conditions: CellTiter-Glo ATP luminescence
# [7] = viability loss in pontine glioma line – cell-based, JHH-DIPG-1, MIPE4.0, CellTiter-Glo, qHTS, dose response (AID 1347062; cut-off not given, nearly all actives have AC50 up to about 27 µM;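 further: cells exposed to compound for two days before readout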); conditions: JHH-DIPG-1 viability, CellTiter-Glo ATP luminescence
# [8] = viability loss in pontine glioma line – cell-based, SU-DIPG-IV, MIPE4.0, CellTiter-Glo, qHTS, dose response (AID 1347063; cut-off not given, nearly all actives have AC50 up to about 30 µM;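 further: compound exposure lasted 48 hours before the viability readout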); conditions: CellTiter-Glo ATP luminescence
# [9] = viability loss in pontine glioma line – cell-based, SU-DIPG-XXV, MIPE5.0, CellTiter-Glo, qHTS, dose response (AID 1347065; cut-off not given, nearly all actives have AC50 up to about 26 µM;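 further: cells exposed to compound for 48 hours before ATP readout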); conditions: CellTiter-Glo ATP luminescence
# [10] = growth inhibition of DIPG cells – cell-based, MIPE4.0 library, CellTiter-Glo luminescence, qHTS (AID 1347066; cut-off not given, nearly all actives have AC50 up to about 30 µM;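 further: cells exposed to compound for 48 hours before readout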); conditions: SU-DIPG-VI viability, CellTiter-Glo ATP luminescence
# [11] = viability loss in pontine glioma line – cell-based, SU-DIPG-XIII, MIPE5.0, CellTiter-Glo, qHTS, dose response (AID 1347064; cut-off not given, nearly all actives have AC50 up to about 23 µM;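 further: cells exposed to compound for 48 hours before the viability read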); conditions: CellTiter-Glo ATP luminescence
# [12] = compounds altering HSF1 focus formation in cells – imaging, Selleck Cancer Library (AID 1347162; in the data active means plate-normalised HSF1 focus index below about 0.46); conditions: human cells, HSF1 nuclear foci imaging, at 10 µM; SSMD: measured here: HSF1 foci SSMD mean; cell count: measured here: cell number; plate-normalised HSF1 focus index: stronger effect = lower value
# [13] = JHH-DIPG-1 glioma cell viability, MIPE5.0 library, CellTiter-Glo luminescence, qHTS (AID 1347067; cut-off not given, nearly all actives have AC50 up to about 26 µM;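 further: cells exposed to compound for 48 hours before readout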); conditions: JHH-DIPG-1 glioma viability, CellTiter-Glo ATP luminescence
# [14] = growth inhibition of DIPG cells – cell-based, MIPE5.0 library, qHTS (AID 1347068; cut-off not given, nearly all actives have IC50 up to about 30 µM;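 further: cells exposed to compound for 48 hours before viability readout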); conditions: SU-DIPG-XXV viability
# [15] = viability loss with induced miR-34 in A549 – imaging, A549 dox-inducible miR-34, nuclei and caspase counts, primary screen (AID 1347080;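 active means compounds whose cell count with miR-34 switched on is under 0.7 times the count with it off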); conditions: A549 miR-34 inducible, Hoechst nuclei count, 48 h
# [16] = MELAS cybrid and Rieske KO viability enhancers – cell-based, MELAS cybrids, Rieske KO mouse fibroblasts, CellTiter-Glo, primary screen (AID 1508586;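 active means mean z-score across replicates of 1.96 or higher in either the MELAS or the Rieske mutant cell line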;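 further: z relative to plate mean and SD of compound and empty wells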); conditions: low glucose
# [17] = drug combination growth inhibition, ovarian cancer – cell-based, oncology-focused library, rucaparib conditional, profiling panel (AID 1508598); conditions: patient-derived ovarian cancer cells, CellTiter-Glo viability, 144 h, stronger effect = lower value
smiles,measurement,setting,value
C[C@]1(c2nc3c(C(N)=O)cccc3[nH]2)CCCN1,inhibition,"[1]; measured here: with BGB IC20, at 0.5 µM",-24.9% and -6.8%
same,inhibition,"[1]; measured here: with BGB IC20, at 5 µM",-10.1% and -13%
same,inhibition,"[1]; measured here: with cisplatin IC20, at 0.5 µM",-31.1% and -8.43%
same,inhibition,"[1]; measured here: with cisplatin IC20, at 5 µM",-30% and -31.9%
same,inhibition,"[1]; single agent, at 5 µM",-4.02% and -2.12%
same,inhibition,[2]; at 0.5 µM,-1.32% (inactive) and -13.2% (inactive)
same,inhibition,"[2]; measured here: BGB combination, at 0.5 µM",-3.82% and -21.5%
same,inhibition,"[2]; measured here: BGB combination, at 5 µM",-15.2% and -14.8%
same,inhibition,"[2]; measured here: cisplatin combination, at 0.5 µM",-9.15% and -22.2%
same,inhibition,"[2]; measured here: cisplatin combination, at 5 µM",7.37% and -17%
same,inhibition,[3]; at 0.5 µM,-14.1% (inactive) and -22% (inactive)
same,inhibition,"[3]; cisplatin combination, at 0.5 µM",-37.9% and -21.6%
same,inhibition,"[3]; cisplatin combination, at 5 µM",2.98% and -9.14%
same,inhibition,"[3]; measured here: BGB IC40 combination 0.05 uM, at 0.05 µM",13.6% and 2.76%
same,inhibition,"[3]; single agent, at 5 µM",-8.42% and -18.5%
same,inhibition,[4]; at 0.5 µM,-11.5% (inactive) and -16.6% (inactive)
same,inhibition,"[4]; cisplatin combo, at 5 µM",-70.2% and -50.3%
same,inhibition,"[4]; measured here: BGB IC40 combination, at 0.05 µM",-22.5% and 6.81%
same,inhibition,"[4]; measured here: combination with cisplatin, at 0.5 µM",-15.1%
same,inhibition,"[4]; single agent, at 5 µM",-28.5% and -25.1%
same,inhibition,[5]; at 0.5 µM,-23.7% (inactive) and 9.34% (inactive)
same,inhibition,"[5]; measured here: with BGB IC20 combination, at 0.5 µM",-29.8% and -8.71%
same,inhibition,"[5]; measured here: with cisplatin IC20 combination, at 0.5 µM",-22.5% and 16.5%
same,inhibition,"[5]; single agent, at 0.05 µM",-19.2% and -14.5%
same,inhibition,"[5]; single agent, at 5 µM",-45.7% and -33.6%
C[C@H]1[C@H](OC(=O)CCC(=O)O)O[C@@H]2O[C@@]3(C)CC[C@H]4[C@H](C)CC[C@@H]1[C@@]24OO3,AC50,[6],3.72 µM (active)
same,AC50,[7],14.8 µM (active)
same,AC50,[8],3.72 µM (active)
same,AC50,[9],13.2 µM (active)
same,outcome,[10],inactive
CN(C)CCCN=c1c2ccccc2n(C)c2[nH]c(=O)n(C)c(=O)c12,AC50,[6],29.5 µM (active)
same,AC50,[7],8.33 µM (active)
same,AC50,[8],14.8 µM (active)
same,AC50,[11],26.3 µM (active)
same,SSMD,[12],-0.045
same,cell count,[12],6580
same,plate-normalised HSF1 focus index,[12],0.997 (inactive)
CC(C)CC(=O)Nc1n[nH]c2c1CN(C(=O)C1CCN(C)CC1)C2(C)C,AC50,[6],6.61 µM (active)
same,AC50,[7],1.05 µM (active)
same,AC50,[8],2.35 µM (active)
same,AC50,[9],10.5 µM (active)
same,AC50,[13],4.17 µM (active)
same,IC50,[14],10.5 µM (active)
same,fold change,"[15]; stronger effect = lower value, cell number ratio, induced over uninduced",1.09 (inactive)
same,fold change,[15]; measured here: relative caspase fold change +Dox/-Dox,0.942
same,cell count,"[15]; measured here: total cells with miR-34 induction, stronger effect = lower value",1320
same,cell count,[15]; measured here: total cells without miR-34 induction,1210
same,SSMD,[12],-5.41
same,cell count,[12],7270
same,plate-normalised HSF1 focus index,[12],0.661 (inactive)
same,z-score,"[16]; MELAS cybrid survival, CellTiter-Glo 48 h, stronger effect = higher value",2.08 (active)
same,z-score,"[16]; Rieske KO mouse fibroblast survival, CellTiter-Glo 72 h",-0.842
same,viability,"[17]; at 0.000305 µM, OCI-C5x cells, with rucaparib 10 µM, 100% = cells with rucaparib alone",123% (inactive)
same,viability,"[17]; at 0.000305 µM, OCI-C5x cells, without rucaparib",128% (inactive)
same,viability,"[17]; at 0.000305 µM, OCI-P5x cells, with rucaparib 20 µM, 100% = cells with rucaparib alone",101% (inactive)
same,viability,"[17]; at 0.000305 µM, OCI-P5x cells, without rucaparib",115% (inactive)
same,viability,"[17]; at 0.00122 µM, OCI-C5x cells, with rucaparib 10 µM, 100% = cells with rucaparib alone",108% (inactive)
same,viability,"[17]; at 0.00122 µM, OCI-C5x cells, without rucaparib",125% (inactive)
same,viability,"[17]; at 0.00122 µM, OCI-P5x cells, with rucaparib 20 µM, 100% = cells with rucaparib alone",101% (inactive)
same,viability,"[17]; at 0.00122 µM, OCI-P5x cells, without rucaparib",118% (inactive)
same,viability,"[17]; at 0.00488 µM, OCI-C5x cells, with rucaparib 10 µM, 100% = cells with rucaparib alone",120% (inactive)
same,viability,"[17]; at 0.00488 µM, OCI-C5x cells, without rucaparib",128% (inactive)
same,viability,"[17]; at 0.00488 µM, OCI-P5x cells, with rucaparib 20 µM, 100% = cells with rucaparib alone",95.7% (active)
same,viability,"[17]; at 0.00488 µM, OCI-P5x cells, without rucaparib",112% (inactive)
same,viability,"[17]; at 0.0195 µM, OCI-C5x cells, with rucaparib 10 µM, 100% = cells with rucaparib alone",120% (inactive)
same,viability,"[17]; at 0.0195 µM, OCI-C5x cells, without rucaparib",130% (inactive)
same,viability,"[17]; at 0.0195 µM, OCI-P5x cells, with rucaparib 20 µM, 100% = cells with rucaparib alone",75.5% (active)
same,viability,"[17]; at 0.0195 µM, OCI-P5x cells, without rucaparib",92.9% (active)
same,viability,"[17]; at 0.0781 µM, OCI-C5x cells, with rucaparib 10 µM, 100% = cells with rucaparib alone",112% (inactive)
same,viability,"[17]; at 0.0781 µM, OCI-C5x cells, without rucaparib",134% (inactive)
same,viability,"[17]; at 0.0781 µM, OCI-P5x cells, with rucaparib 20 µM, 100% = cells with rucaparib alone",107% (inactive)
same,viability,"[17]; at 0.0781 µM, OCI-P5x cells, without rucaparib",122% (inactive)
same,viability,"[17]; at 0.313 µM, OCI-C5x cells, with rucaparib 10 µM, 100% = cells with rucaparib alone",109% (inactive)
same,viability,"[17]; at 0.313 µM, OCI-C5x cells, without rucaparib",118% (inactive)
same,viability,"[17]; at 0.313 µM, OCI-P5x cells, with rucaparib 20 µM, 100% = cells with rucaparib alone",99.5% (active)
same,viability,"[17]; at 0.313 µM, OCI-P5x cells, without rucaparib",96% (active)
same,viability,"[17]; at 1.25 µM, OCI-C5x cells, with rucaparib 10 µM, 100% = cells with rucaparib alone",109% (inactive)
same,viability,"[17]; at 1.25 µM, OCI-C5x cells, without rucaparib",113% (inactive)
same,viability,"[17]; at 1.25 µM, OCI-P5x cells, with rucaparib 20 µM, 100% = cells with rucaparib alone",75.7% (active)
same,viability,"[17]; at 1.25 µM, OCI-P5x cells, without rucaparib",69% (active)
same,viability,"[17]; at 5 µM, OCI-C5x cells, with rucaparib 10 µM, 100% = cells with rucaparib alone",45.8% (active)
same,viability,"[17]; at 5 µM, OCI-C5x cells, without rucaparib",69.4% (active)
same,viability,"[17]; at 5 µM, OCI-P5x cells, with rucaparib 20 µM, 100% = cells with rucaparib alone",25.6% (active)
same,viability,"[17]; at 5 µM, OCI-P5x cells, without rucaparib",6.68% (active)
